Results on five molecules are retold here after PubChem BioAssay.

A short description of experiment [1]: small molecules captured by biotinylated probe aFSTL3 – biochemical, small-molecule microarray, fluorescence 635/667, stem cell growth factor project, primary screen (AID 1064).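 Further: measures binding of the biotinylated anti-FSTL3 antibody to printed compounds.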 The conditions noted are these: higher = more signal.
Experiment [2] in a line: binders from COS7 lysate, DM2A8 probe, primary screen, torsin A project, cell lysate, small-molecule microarray, fluorescence 635/667 (AID 1065). The note with it: higher = more signal, COS7 lysate expressing mutant human TOR1A.
A short description of experiment [3]: small molecules captured by biotinylated probe aFGF2 – biochemical, small-molecule microarray, fluorescence 635/667, stem cell growth factor project, primary screen (AID 1067).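 Further: measures binding of biotinylated aFGF2 protein to printed compounds on slides; z-score merges feature fluorescence and signal-to-noise across triplicate slides.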 The note with it: higher = more signal.
Experiment [4] is described as follows: small molecules captured by biotinylated probe aFGF10 – biochemical, small-molecule microarray, fluorescence 635/667, stem cell growth factor project, primary screen (AID 1071).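 Further: score merges 667 nm spot intensity and signal to noise from triplicate slides.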 The note with it: higher = more signal.
Experiment [5] concerns the target Neurogenic locus notch homolog protein 2 (Homo sapiens) (UniProt Q04721). In words: small molecules binding Notch2 protein – biochemical, small-molecule microarray, 635 nm fluorescence, stem cell growth factors, primary screen (AID 1073). The conditions noted are these: higher = more signal.
Experiment [6] addresses Pro-neuregulin-1, membrane-bound isoform (Homo sapiens) (UniProt Q02297). Description: small molecules binding neuregulin-1 protein – biochemical, small-molecule microarray, fluorescence 635/667, psychiatric disease protein project, primary screen (AID 1075).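 Further: score combines 667 nm spot fluorescence with signal to noise.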 The conditions noted are these: NRG1 binding, 635 nm fluorescence, higher = more signal.
Experiment [7] deals with Neuregulin-1 EGF-like domain. Description: small molecules binding NRG1 EGF domain – biochemical, small-molecule microarray, 635 nm fluorescence, primary screen (AID 1081).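 Further: binding of the protein to compounds printed on small-molecule microarray slides.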 The conditions noted are these: higher = more signal.
Experiment [8] is described as follows: FRG1 expression reporter modulators in myotubes – cell-based, C2C12 myotubes, firefly/Renilla luciferase, luminescence, FRG1 inhibition for FSHD, primary screen (AID 1084). The note with it: FRG1 promoter luciferase, higher = more signal, called active from +8 up or from −8 down.
Experiment [9] is described as follows: small molecules captured by biotinylated probe aFST – biochemical, small-molecule microarray, fluorescence 635/667, stem cell growth factor project, primary screen (AID 1086).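 Further: score merges 667 nm fluorescence with signal-to-noise of each printed compound spot.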 The note with it: higher = more signal.
A short description of experiment [10]: binders of probe aHhip on microarray, primary screen, stem cell growth factor project, biochemical, small-molecule microarray, fluorescence 635/667 (AID 1087).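 Further: score merges spot fluorescence at 667nm with spot signal to noise ratio.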 The note with it: higher = more signal.
Experiment [11] has as its system PRMT1 (protein arginine N-methyltransferase 1). Description: small molecules binding arginine methyltransferase PRMT1 – biochemical, small-molecule microarray, 635 nm fluorescence, primary screen (AID 1088).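 Further: binding of Prmt1 protein to compounds spotted on small-molecule microarray slides.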 The conditions noted are these: higher = more signal.
Experiment [12] in a line: growth effects on S. cerevisiae YJM789 – YJM789 clinical isolate, OD600, 24 h, basal, primary screen (AID 1089).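 Further: growth of clinical yeast isolate S. cerevisiae YJM 789 seeded 1000 cells per well; test concentration not given here.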 The conditions noted are these: higher = more signal, called active from +8 up or from −8 down.
Experiment [13] in a line: S. pombe growth modifiers, basal conditions – strain 972, OD600, 24 h, no modulator, primary screen (AID 1090).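 Further: basal condition with compound alone and no growth modifier present; test concentration not given here.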 The note with it: S. pombe 972 growth, higher = more signal, called active from +8 up or from −8 down.
The nature of experiment [14]: budding yeast growth modifiers under rapamycin – strain BY4716, OD600, 96 h, primary screen (AID 1091). Further: test concentration not given here. The note with it: S. cerevisiae BY4716 + rapamycin, higher = more signal, called active from +8 up or from −8 down.
Experiment [15] addresses Torsin-1A-interacting protein 2 (Homo sapiens) (UniProt Q8NFQ8). In words: small molecules binding lysate-expressed LULL1 – cell lysate, human LULL1 lysate, 635/667 nm fluorescence, primary screen (AID 1092).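 Further: probe is lysate of COS7 cells overexpressing human LULL1; score merges per-feature 667 nm fluorescence with signal-to-noise.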 The conditions noted are these: small-molecule microarray, hLULL1 lysate binding, 635 nm fluorescence; higher = more signal.
Experiment [16] can be described thus: optical density change of DRC41 E. coli – strain DRC41, OD650, 24 h, E. coli filamentation project, primary screen (AID 1093).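 Further: MC1000 strain lacking acrAB efflux and sulA so SOS filamentation is blocked; test concentration not given here.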 The note with it: E. coli DRC41 growth, higher = more signal, called active from +8 up or from −8 down.
Experiment [17] is described as follows: probe aLefty2 binding to arrayed compounds – biochemical, biotinylated probe, 635/667 nm fluorescence, primary screen (AID 1094).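 Further: score merges spot fluorescence near 667 nm with spot signal-to-noise ratio.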 The conditions noted are these: small-molecule microarray, higher = more signal.
Experiment [18] relates to Noggin (protein binding on small-molecule microarray). Description: small molecules binding Noggin protein – biochemical, 635/667 nm fluorescence, primary screen (AID 1095).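 Further: score merges 667 nm feature fluorescence with signal to noise over triplicate slides.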 The note with it: 635 nm fluorescence, higher = more signal.
For experiment [19], the target named is Neurogenic locus notch homolog protein 3 (Homo sapiens) (UniProt Q9UM47). In words: small molecules binding NOTCH3 protein – biochemical, 635/667 nm fluorescence, primary screen (AID 1096). The conditions noted are these: small-molecule microarray, 635 nm fluorescence, higher = more signal.
Experiment [20] in a line: probe aEGFR binding to arrayed compounds – biochemical, biotinylated probe, 635/667 nm fluorescence, primary screen (AID 1097).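 Further: probe is a biotinylated anti-EGFR antibody binding compounds printed on slides; score combines fluorescence near 667 nm and signal to noise of each spot.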 The conditions noted are these: small-molecule microarray, higher = more signal.

The source made the active and inactive calls.

Sequence of Torsin-1A-interacting protein 2 (Homo sapiens) (Q8NFQ8 whole entry, looked up): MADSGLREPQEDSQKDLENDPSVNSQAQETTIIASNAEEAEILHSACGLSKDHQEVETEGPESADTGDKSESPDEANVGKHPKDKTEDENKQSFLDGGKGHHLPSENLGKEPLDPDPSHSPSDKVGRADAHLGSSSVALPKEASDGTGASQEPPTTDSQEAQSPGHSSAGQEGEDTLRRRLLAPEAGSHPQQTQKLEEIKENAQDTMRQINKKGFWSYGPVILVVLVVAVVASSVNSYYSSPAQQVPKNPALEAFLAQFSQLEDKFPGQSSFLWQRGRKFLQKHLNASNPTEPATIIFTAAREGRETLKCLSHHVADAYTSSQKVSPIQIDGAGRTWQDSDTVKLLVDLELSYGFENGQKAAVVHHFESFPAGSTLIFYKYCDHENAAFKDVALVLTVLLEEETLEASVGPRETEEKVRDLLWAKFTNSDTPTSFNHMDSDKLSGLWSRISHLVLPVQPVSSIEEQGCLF
Sequence of Neurogenic locus notch homolog protein 2 (Homo sapiens) (Q04721 whole entry, looked up, canonical isoform): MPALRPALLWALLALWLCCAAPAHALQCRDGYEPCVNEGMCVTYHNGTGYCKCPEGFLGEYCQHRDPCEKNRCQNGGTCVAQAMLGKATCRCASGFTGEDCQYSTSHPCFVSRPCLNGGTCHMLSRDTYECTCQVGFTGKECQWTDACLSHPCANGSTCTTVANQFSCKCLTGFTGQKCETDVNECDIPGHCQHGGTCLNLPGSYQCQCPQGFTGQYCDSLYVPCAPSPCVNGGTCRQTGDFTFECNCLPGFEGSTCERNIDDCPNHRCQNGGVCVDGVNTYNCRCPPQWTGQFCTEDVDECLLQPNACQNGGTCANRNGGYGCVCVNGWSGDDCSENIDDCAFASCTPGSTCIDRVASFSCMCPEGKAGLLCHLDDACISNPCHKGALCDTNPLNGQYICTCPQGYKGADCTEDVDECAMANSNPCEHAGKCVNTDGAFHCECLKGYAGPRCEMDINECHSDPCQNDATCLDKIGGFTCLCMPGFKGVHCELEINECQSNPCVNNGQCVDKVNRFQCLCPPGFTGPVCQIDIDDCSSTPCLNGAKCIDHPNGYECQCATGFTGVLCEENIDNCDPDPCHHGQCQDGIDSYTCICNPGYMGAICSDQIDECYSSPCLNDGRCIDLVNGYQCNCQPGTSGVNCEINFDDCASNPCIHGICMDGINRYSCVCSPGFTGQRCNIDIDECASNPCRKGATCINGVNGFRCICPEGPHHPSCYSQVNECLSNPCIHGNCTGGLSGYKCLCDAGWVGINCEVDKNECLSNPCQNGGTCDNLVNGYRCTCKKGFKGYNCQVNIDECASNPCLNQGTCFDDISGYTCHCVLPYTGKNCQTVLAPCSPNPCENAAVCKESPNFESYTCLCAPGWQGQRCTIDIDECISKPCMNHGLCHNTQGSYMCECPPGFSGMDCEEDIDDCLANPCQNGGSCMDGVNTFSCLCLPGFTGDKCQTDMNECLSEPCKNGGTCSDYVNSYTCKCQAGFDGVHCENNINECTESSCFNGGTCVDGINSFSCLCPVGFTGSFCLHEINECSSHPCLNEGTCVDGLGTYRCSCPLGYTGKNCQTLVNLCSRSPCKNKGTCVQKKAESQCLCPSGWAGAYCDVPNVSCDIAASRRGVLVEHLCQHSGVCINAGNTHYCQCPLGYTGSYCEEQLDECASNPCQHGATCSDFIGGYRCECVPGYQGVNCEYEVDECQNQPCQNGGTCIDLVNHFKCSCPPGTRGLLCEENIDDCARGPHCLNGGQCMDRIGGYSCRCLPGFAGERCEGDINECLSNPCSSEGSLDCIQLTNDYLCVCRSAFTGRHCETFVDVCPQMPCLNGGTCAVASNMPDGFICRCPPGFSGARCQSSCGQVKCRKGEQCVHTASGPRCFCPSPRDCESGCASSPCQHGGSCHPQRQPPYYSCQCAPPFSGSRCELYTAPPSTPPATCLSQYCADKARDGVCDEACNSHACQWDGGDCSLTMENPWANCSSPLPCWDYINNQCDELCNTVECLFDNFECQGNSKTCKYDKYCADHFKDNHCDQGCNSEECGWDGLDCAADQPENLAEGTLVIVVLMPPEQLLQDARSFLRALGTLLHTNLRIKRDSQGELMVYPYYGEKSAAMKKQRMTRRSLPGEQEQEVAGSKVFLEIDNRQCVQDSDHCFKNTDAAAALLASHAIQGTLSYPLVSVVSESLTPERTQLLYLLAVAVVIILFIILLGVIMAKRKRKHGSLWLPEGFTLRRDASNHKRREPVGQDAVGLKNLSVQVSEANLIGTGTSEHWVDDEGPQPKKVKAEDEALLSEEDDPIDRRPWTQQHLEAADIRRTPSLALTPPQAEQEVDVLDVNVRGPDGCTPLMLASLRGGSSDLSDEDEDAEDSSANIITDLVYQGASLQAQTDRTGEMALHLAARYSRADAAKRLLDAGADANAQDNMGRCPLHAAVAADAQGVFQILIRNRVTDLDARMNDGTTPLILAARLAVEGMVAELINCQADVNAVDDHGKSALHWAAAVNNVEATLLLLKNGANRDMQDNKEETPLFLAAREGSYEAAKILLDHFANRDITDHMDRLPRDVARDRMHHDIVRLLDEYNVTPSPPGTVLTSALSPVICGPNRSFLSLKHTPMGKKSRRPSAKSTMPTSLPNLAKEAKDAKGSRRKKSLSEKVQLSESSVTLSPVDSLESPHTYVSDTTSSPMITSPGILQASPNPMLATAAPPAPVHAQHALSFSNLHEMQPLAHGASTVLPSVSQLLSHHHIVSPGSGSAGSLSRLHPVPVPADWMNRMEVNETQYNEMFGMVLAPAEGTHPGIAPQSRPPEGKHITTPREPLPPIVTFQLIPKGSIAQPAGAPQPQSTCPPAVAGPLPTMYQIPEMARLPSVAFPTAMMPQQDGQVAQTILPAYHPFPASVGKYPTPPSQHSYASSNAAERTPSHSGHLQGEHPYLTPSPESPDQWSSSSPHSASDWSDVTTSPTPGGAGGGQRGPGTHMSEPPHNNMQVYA
Sequence of Pro-neuregulin-1, membrane-bound isoform (Homo sapiens) (Q02297 whole entry, looked up, the tested form may be a part, canonical isoform): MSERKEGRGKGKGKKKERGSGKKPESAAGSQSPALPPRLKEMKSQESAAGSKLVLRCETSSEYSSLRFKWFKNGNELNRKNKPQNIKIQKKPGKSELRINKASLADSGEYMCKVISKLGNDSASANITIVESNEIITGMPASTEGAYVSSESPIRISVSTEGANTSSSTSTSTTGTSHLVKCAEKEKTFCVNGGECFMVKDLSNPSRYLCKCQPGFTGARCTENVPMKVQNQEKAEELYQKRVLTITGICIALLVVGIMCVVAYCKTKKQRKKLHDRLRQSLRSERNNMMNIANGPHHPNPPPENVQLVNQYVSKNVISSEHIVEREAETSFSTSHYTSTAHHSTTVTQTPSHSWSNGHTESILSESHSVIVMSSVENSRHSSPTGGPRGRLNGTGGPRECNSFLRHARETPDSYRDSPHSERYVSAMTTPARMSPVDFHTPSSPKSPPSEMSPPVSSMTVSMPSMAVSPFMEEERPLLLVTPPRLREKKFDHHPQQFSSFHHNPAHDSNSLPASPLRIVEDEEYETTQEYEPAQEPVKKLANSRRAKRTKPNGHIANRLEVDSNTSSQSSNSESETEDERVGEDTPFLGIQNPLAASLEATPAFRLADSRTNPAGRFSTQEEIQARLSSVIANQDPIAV

On to `COCCCNC(=O)[C@@]1(C)c2ccccc2C(=O)N(Cc2ccc(OC(F)(F)F)cc2)[C@H]1c1ccc(CO)cc1`, for which the composite z-score in [1] is 0.729; in experiment [2], -0.255; in experiment [3], -0.116; in [4], -0.0476; in experiment [5], -0.505; in experiment [6], 0.785. Further, the composite z-score in [7] is 1.45; in experiment [9], 0.153; in experiment [10] it was 0.213; in experiment [11] it was 0.289; in experiment [15] it was -0.0493; in experiment [17], 0.134. Also, the composite z-score in experiment [18] was -0.598; in experiment [19], -0.519; in experiment [20], 0.146. Further, the z-score in experiment [8] was -2.6 (inactive); in experiment [12], -0.0965 (inactive); in [13], 0.203 (inactive); in experiment [14] it was -0.35 (inactive); in experiment [16], 0.93 (inactive).
In the case of `COc1ccc([Si](C)(C)[C@H]2[C@H](CCO)O[C@@]3(C(=O)N(Cc4cccc(NC(=O)[C@H](C)O)c4)c4ccccc43)[C@@H]2C)cc1`, the composite z-score in [1] is -0.456; in [2], 0.634; in [3] it was -0.101; in experiment [4] it was 0.136; in [5] it was 0.612; in experiment [6], 0.84. The composite z-score in experiment [7] is 1.22; in experiment [9] it was -0.0054; in experiment [10], 0.212; in [11] it was 1.54; in experiment [15], 2.47; in experiment [17], -0.0664. The composite z-score in [18] was 1.24; in [19], 1.09; in experiment [20] it was -0.013. Further, the z-score was -2.68 (inactive) in [8]; 1.62 (inactive) in [12]; 0.562 (inactive) in experiment [13]; 7.56 (inactive) in experiment [14]; 1.24 (inactive) in experiment [16].
Regarding `O=C1NC(=O)C2C1C=CC(C(O)Cc1ccccc1)N2Nc1ccccn1` (stereo not given), the composite z-score was -0.368 in [1]; 0.0052 in experiment [2]; -0.0154 in [3]; 0.477 in experiment [4]; 1.14 in experiment [5]; 1.79 in experiment [6]. For the same molecule, the composite z-score in experiment [7] is 0.934; in experiment [9] it was 0.494; in experiment [10] it was -0.0618; in experiment [11], 0.185; in experiment [15], 2.31; in [17], 0.101. Besides, the composite z-score is 0.0356 in [18], 0.504 in experiment [19] and 0.0026 in experiment [20]. The z-score is -0.518 (inactive) in experiment [8]; -0.47 (inactive) in [12]; 1.21 (inactive) in experiment [13]; -1.22 (inactive) in [14]; 0.297 (inactive) in experiment [16].
On to `CCc1cc2c(nc1CC)CCN(CCC(C)=NOC[C@@H](O)[C@H]1O[C@@H]3OC(C)(C)O[C@@H]3[C@H]1O)C2`, for which the composite z-score is -0.436 in experiment [1]; 0.273 in [2]; -0.148 in [3]; 0.0851 in experiment [4]; 0.191 in experiment [5]; 0.146 in [6]. For the same molecule, the composite z-score in experiment [7] is 0.335; in experiment [9] it was 0.0391; in experiment [10], -0.0088; in experiment [11], 0.85; in experiment [15] it was 0.767; in experiment [17], -0.175. Further, the composite z-score in experiment [18] is 0.276; in [19], 0.0003; in [20], -0.0343. Besides, the z-score was 1.35 (inactive) in experiment [8]; -1.63 (inactive) in experiment [12]; 0.24 (inactive) in [13]; -0.282 (inactive) in experiment [14]; 0.71 (inactive) in experiment [16].
As for `O=C1CCCC2OC12C(O)CCc1ccccc1` (stereo not given), the composite z-score in experiment [1] was -0.555; in [2], 0.475; in experiment [3], -0.166; in experiment [4], 0.411; in [5] it was 0.455; in experiment [6], -0.333. For the same molecule, the composite z-score in [7] was -0.251; in experiment [9], -0.0128; in [10], -0.226; in experiment [11] it was -0.071; in [15] it was -0.0258; in experiment [17], -0.215. For the same molecule, the values for the composite z-score in experiment [18], in experiment [19] and in experiment [20] were 0.373, 0.0248 and 0.395, respectively. For the same molecule, the z-score is 0.42 (inactive) in experiment [8]; 0.238 (inactive) in experiment [12]; 0.211 (inactive) in experiment [13]; 0.164 (inactive) in [14]; 0.454 (inactive) in [16].
